Hit rate of the full screen: of about 340,000 compounds, about 3,300 (0.97%) were called active.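 The calls were made as follows: active = mean activation above about 17%, with every replicate also reaching it (limit read from the data, passing the limit was not always enough); inconclusive = only one of the two conditions met; inactive = the rest.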 The entries come from a sample that favours actives as a whole.

The target in this assay is Protein FosB (Mus musculus) (UniProt P13346). As to the kind of experiment: enhancers of mouse delta FosB DNA binding – biochemical, fluorescence polarization, TAMRA-CDK5 oligo, single point, primary screen (AID 493131).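 Also: fluorescence polarization rise as delta FosB binds a TAMRA Cdk5 AP-1 oligo.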 As to conditions: purified delta FosB, at 25 µM, hits give high values, percent of positive-control signal above neutral wells.
Sequence of Protein FosB (Mus musculus) (P13346 whole entry, looked up): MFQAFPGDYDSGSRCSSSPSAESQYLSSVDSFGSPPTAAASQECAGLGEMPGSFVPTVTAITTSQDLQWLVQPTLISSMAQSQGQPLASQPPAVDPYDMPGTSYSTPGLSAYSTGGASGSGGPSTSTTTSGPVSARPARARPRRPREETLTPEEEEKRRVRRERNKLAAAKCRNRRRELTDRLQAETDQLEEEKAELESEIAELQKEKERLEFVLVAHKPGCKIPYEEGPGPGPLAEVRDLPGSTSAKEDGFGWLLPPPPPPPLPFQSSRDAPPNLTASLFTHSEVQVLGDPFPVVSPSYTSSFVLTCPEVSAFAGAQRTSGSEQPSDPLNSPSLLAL
As for `COc1cccc(/C=N/NC(=O)CNC(=O)c2ccc(S(=O)(=O)N3CCOCC3)cc2)c1OC`, the activation is 1.33% (inactive).

Regarding `O=C1/C(=C/c2ccc3c(c2)OCO3)Oc2cc(OCC(=O)N3CC(O)C[C@H]3C(=O)O)ccc21` (some centres not stated), the activation was -7.81% (inactive).

With `O=C(CN1CCN(S(=O)(=O)/C=C/c2ccccc2)CC1)NC(=O)NCc1ccco1`, the activation is -9.92% (inactive).

Take `O=[N+]([O-])c1cc2ccccc2nc1-c1ccccc1`: the activation was -4.74% (inactive).

In the case of `O=C(CSc1nnc(Cn2cnc3ccccc32)o1)c1ccccc1`, the activation is -10.9% (inactive).

Regarding `COc1cc(CNCc2ccc(OC)c3ccccc23)cc(OC)c1OC`, the activation was -10.2% (inactive).

For `COc1ccc(Cn2c(=O)cc(C)[nH]c2=S)cc1`, the activation is -1.58% (inactive).

`CCN1CCN(c2cc3nc(C)n(Cc4ccccc4)c(=O)c3cc2NC(=O)c2ccccc2F)CC1`: the activation was 27.5% (active).

On to `CCOC(=O)Cc1csc(SCC(=O)NC(C)C23CC4CC(CC(C4)C2)C3)n1` (configuration not stated), for which the activation was -21% (inactive).

`CCOC(=O)c1cc(=O)c2ccc(OCc3ccccc3)cc2o1`: the activation was -2.05% (inactive).

Regarding `CNc1nc(Nc2ccc(C)c(Cl)c2)nc(N)c1[N+](=O)[O-]`, the activation is 60.7% (active).

On to `Cc1ccc(NC(=O)COc2ccc(/C=C3/NC(=O)NC3=O)cc2)cc1`, for which the activation is 73.1% (active).

For `COc1cc(C(=O)N2CCN(C/C=C/c3ccccc3)CC2)cc(OC)c1C`, the activation is -7.31% (inactive).

For the compound `C/C(=N\N)c1c(-c2ccccc2)c2cc(Br)ccc2[nH]c1=O`, the activation was -5.15% (inactive).

For `CNc1nc(SC)nc(N(C#N)CC(=O)OC)n1`, the activation was 0.989% (inactive).

Turning to `COc1ccc(NC(=O)CCC(=O)N2CCN(S(=O)(=O)c3ccc(C)cc3)CC2)c(OC)c1`, the activation is -2.45% (inactive).

Regarding `Cc1sc2nc(COC(=O)C(NC(=O)c3ccc(Cl)cc3Cl)C(C)C)[nH]c(=O)c2c1C` (configuration not stated), the activation was -6.82% (inactive).

`O=C(/C(=C/c1cccc(Cl)c1)c1nc2ccccc2[nH]1)c1ccccc1`: the activation was 0.879% (inactive).

For `CC(C)c1c(C(=O)N/N=C/c2ccc(-c3ccccc3)cc2)nnn1-c1nonc1N`, the activation is -2.45% (inactive).

On to `OCCNc1nc(Nc2ccc(Cl)c(Cl)c2)nc2ccccc12`, for which the activation is 47% (active).

With `Oc1ccc(C2Nc3cccc4cccc(c34)N2)cc1`, the activation was 58.9% (active).

Take `COc1ccccc1CNC(=O)c1cc(=O)c2ccccc2o1`: the activation was -8.74% (inactive).

In the case of `O=C(NCCCN1CCOCC1)c1cc2c(s1)CCC2`, the activation was -3.83% (inactive).

Take `Cc1ccc(NC(=O)COc2ccc(/C=N\NC(=O)c3cccnc3)cc2)cc1C`: the activation is 82.7% (active).

Turning to `COc1ccc(C(=O)C2CCCN(S(=O)(=O)c3cccc(C)c3)C2)c(C)c1` (configuration not stated), the activation was -8.61% (inactive).

On to `Cc1sc2ncnc(N3CCC(C(=O)NNC(=O)c4ccc(F)cc4)CC3)c2c1C`, for which the activation was -4.25% (inactive).

For `COc1ccccc1C(=O)NCC(=O)OCC(=O)Nc1nnc(-c2ccccc2)o1`, the activation is 0.87% (inactive).

Values taken from PubChem BioAssay AID493131 (Broad Institute, 2011).
